# Measured values taken from PubChem BioAssay (NCATS).
# Inconclusive results are not listed. Entries that show only a call come without a potency. A number with no mark means an inactive call. Activity calls are given as the source filed them. Calls come from the whole dose curve; as a rule, active = well fitted activation curve with a large enough effect; inconclusive = small, poorly fitted or top-dose-only effect; inactive = flat fitted curve, though single readings scatter. Where a SMILES comes first, the peptide text is derived from it. [ ]: non-standard residue; d: D form.
# Experiment: Primary redox qHTS assay for identification of artifact compounds. (AID 1845223)
# Outline: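 Amplex Red (25 uM) and HRP (250 mU/mL) in HBSS, with compounds for 15 min, then 250 uM DTT for 30 min, room temperature, dark. Fluorescence 525/598 nm read; normalized to DMSO and 10 uM DA3003; Hill fit.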
SMILES,Potency,redox activity (% of DA3003)
COC1CCCC/C(C)=C/C2C=C(C)C(C)C3C(CC(C)C)NC(=O)C23C(=O)C1 (centres undefined),inactive,
C=C[C@@]1(C)CC(=O)C2[C@](C)(O1)[C@@H](OC(C)=O)[C@@H](O)[C@H]1C(C)(C)CCC[C@]21C (some centres undefined),,11% [at 11.5 µM]
CNc1nc(Nc2cnn([C@H]3CCN(C4COC4)C[C@@H]3F)c2Cl)ncc1C(F)(F)F,inactive,
CC(=O)N[C@H](Cc1ccc(O)cc1)C(=O)N[C@H](CCCN=C(N)N)C(=O)N[C@H](Cc1ccccc1)C(N)=O (Ac-[dY]-[dR]-[dF]-NH2),inactive,
CC(C)c1ccc(CC(=O)N2CCC[C@@H](c3cccc(OC(C)(C)C(=O)O)c3)C2)cc1,inactive,
CC1CCC2(C(=O)OC3OC(CO)C(O)C(O)C3O)CCC3(C(=O)O)C(=CCC4C5(C)CCC(OC6OC(C)C(O)C(O)C6O)C(C)(C)C5CCC43C)C2C1C (centres undefined),inactive,
OCC1=CC[C@@H]2C=CO[C@@H](O[C@@H]3O[C@H](CO)[C@@H](O)[C@H](O)[C@H]3O)[C@H]12,inactive,
COc1ccc(C(OC2OC(CO)C(O)C(O)C2O)C(C)O)cc1 (centres undefined),inactive,
O=C(O)CCc1cccc(O[C@@H]2O[C@H](CO)[C@@H](O)[C@H](O)[C@H]2O)c1O,inactive,
CON(C)C(=O)N1N=C(c2cc(F)ccc2F)S[C@@]1(CCCN)c1ccccc1,inactive,
C=C1CC2[C@]3(C)C(=C(O)C(=O)[C@@]2(C)[C@]2(C(=O)OC)C(=O)C(C)OC(=O)[C@@]12C)C(C)(C)C(=O)CC3O (some centres undefined),inactive,
Cn1ccnc1CCOC(c1cc2nccc(C(=O)O)c2[nH]1)c1ccccc1Cl (centres undefined),inactive,
CC(C)N(C[C@H]1O[C@@H](n2cnc3c(N)ncnc32)[C@H](O)[C@@H]1O)C1CC(CCc2nc3ccc(C(C)(C)C)cc3[nH]2)C1 (some centres undefined),inactive,
COC(=O)C1=C[C@@H](O)[C@@H](O)[C@H](O[C@@H]2O[C@H](COC(=O)/C=C/c3ccccc3)[C@@H](O)[C@H](O)[C@H]2O)C1,inactive,
c1ccc(C(OC2CCN(CCCc3nn[nH]n3)CC2)c2ccccc2)cc1,inactive,
CCn1nnnc1NCc1ccc(C(C)C)cc1,inactive,
O=C1NC(Cc2ccc(O)cc2)C(=O)N2CCCC12 (centres undefined),inactive,

SMILES,Potency,redox activity (% of DA3003)
CC(C)(C)NCc1cc(Nc2ccnc3cc(Cl)ccc23)c2c(c1O)CCCC2,,-4.12% [at 0.461 µM]
COc1ccccc1-n1c(SCC(=O)Nc2nc3ccc(C)cc3s2)nc2c(c1=O)SCC2,inactive,
COC(=O)[C@@]1(O)C=CC[C@@H]2[C@@]3(C)C[C@@H](c4ccoc4)OC(=O)[C@H]3CC[C@]21C,inactive,
O=C1C[C@@H](c2ccc(O)cc2)Oc2cc(O)ccc21,inactive,
CC(=O)NCCCCn1c2c(c3ccccc31)C(=O)NCC2,inactive,
C[C@H]1C[C@H]2[C@@H]3CCC4=CC(=O)C=C[C@]4(C)[C@@]3(F)[C@@H](O)C[C@]2(C)[C@@]1(O)C(=O)COP(=O)(O)O,inactive,
COC12CC3C(C(C)C1=CC(=O)O2)C(O)C(OC(C)=O)C1C(C)(C)C(OC(C)=O)CCC31C (centres undefined),inactive,
C=C1CC[C@H]2[C@@](C)(CCC[C@@]2(C)C(=O)O)[C@@H]1CCC(C)CCO (some centres undefined),inactive,
COc1cc(NC(=O)c2ccccn2)ccc1Cl,inactive,
CC(=O)NC(CCC(=O)O)C(=O)NCCc1ccc(O)cc1 (centres undefined),inactive,
C=C1CCC2C(C)(CO[C@@H]3O[C@H](CO)[C@@H](O)[C@H](O)[C@H]3O)C(O)CCC2(C)C1C(=O)CC1=CCOC1=O (some centres undefined),inactive,
CC1=CCC2C(C)(CO)CCCC2(C)C1CC12OC1C(O)C(CO)=CC2O (centres undefined),inactive,
CCC(C)C(=O)O[C@@H]1[C@@H](O)[C@@H](O[C@H]2O[C@H](CO)[C@@H](O)[C@H](O)[C@H]2O)O[C@H](CO)[C@H]1O (some centres undefined),inactive,
C[C@@]12C[C@]3(O)O[C@H](O1)[C@]1(COC(=O)c4ccccc4)[C@H]3C[C@@]12O[C@@H]1O[C@H](COC(=O)c2ccccc2)[C@@H](O)[C@H](O)[C@H]1O,inactive,
COC1CC(=O)CCC(C)OC(=O)CC1O (centres undefined),inactive,
C[C@]1(O)CC[C@@H]2C(C(=O)O)=CO[C@@H](O[C@@H]3O[C@H](COC(=O)c4ccc(O)cc4)[C@@H](O)[C@H](O)[C@H]3O)[C@@H]21,inactive,
CC(=O)O[C@@H]1C[C@@]23C[C@@]24CC[C@H](OC2OC[C@@H](O)[C@H](O)[C@H]2O)C(C)(C)[C@@H]4CC[C@H]3[C@]2(C)CC3OC4(C[C@@H](C)C3[C@@]12C)OCC1(C)OC14 (some centres undefined),inactive,
